Measurements from PubChem BioAssay AID652162 (Broad Institute, 2013).
In all, about 350,000 compounds went through this assay and about 840 (0.24%) were called active. Cut-off read from the data, not from the text of the source: active = inhibition above about 10%; inactive = the rest. Only a selection was taken, and actives are over-represented in it overall.

target: Toxin B (Clostridioides difficile) (UniProt P18177); experiment: TcdB glycohydrolase inhibitors, primary screen, biochemical, single point, plate reader (AID 652162); settings: TcdB glycohydrolase enzymatic assay, at 9.99 µM, stronger effect = higher value
Sequence (P18177 whole entry, looked up): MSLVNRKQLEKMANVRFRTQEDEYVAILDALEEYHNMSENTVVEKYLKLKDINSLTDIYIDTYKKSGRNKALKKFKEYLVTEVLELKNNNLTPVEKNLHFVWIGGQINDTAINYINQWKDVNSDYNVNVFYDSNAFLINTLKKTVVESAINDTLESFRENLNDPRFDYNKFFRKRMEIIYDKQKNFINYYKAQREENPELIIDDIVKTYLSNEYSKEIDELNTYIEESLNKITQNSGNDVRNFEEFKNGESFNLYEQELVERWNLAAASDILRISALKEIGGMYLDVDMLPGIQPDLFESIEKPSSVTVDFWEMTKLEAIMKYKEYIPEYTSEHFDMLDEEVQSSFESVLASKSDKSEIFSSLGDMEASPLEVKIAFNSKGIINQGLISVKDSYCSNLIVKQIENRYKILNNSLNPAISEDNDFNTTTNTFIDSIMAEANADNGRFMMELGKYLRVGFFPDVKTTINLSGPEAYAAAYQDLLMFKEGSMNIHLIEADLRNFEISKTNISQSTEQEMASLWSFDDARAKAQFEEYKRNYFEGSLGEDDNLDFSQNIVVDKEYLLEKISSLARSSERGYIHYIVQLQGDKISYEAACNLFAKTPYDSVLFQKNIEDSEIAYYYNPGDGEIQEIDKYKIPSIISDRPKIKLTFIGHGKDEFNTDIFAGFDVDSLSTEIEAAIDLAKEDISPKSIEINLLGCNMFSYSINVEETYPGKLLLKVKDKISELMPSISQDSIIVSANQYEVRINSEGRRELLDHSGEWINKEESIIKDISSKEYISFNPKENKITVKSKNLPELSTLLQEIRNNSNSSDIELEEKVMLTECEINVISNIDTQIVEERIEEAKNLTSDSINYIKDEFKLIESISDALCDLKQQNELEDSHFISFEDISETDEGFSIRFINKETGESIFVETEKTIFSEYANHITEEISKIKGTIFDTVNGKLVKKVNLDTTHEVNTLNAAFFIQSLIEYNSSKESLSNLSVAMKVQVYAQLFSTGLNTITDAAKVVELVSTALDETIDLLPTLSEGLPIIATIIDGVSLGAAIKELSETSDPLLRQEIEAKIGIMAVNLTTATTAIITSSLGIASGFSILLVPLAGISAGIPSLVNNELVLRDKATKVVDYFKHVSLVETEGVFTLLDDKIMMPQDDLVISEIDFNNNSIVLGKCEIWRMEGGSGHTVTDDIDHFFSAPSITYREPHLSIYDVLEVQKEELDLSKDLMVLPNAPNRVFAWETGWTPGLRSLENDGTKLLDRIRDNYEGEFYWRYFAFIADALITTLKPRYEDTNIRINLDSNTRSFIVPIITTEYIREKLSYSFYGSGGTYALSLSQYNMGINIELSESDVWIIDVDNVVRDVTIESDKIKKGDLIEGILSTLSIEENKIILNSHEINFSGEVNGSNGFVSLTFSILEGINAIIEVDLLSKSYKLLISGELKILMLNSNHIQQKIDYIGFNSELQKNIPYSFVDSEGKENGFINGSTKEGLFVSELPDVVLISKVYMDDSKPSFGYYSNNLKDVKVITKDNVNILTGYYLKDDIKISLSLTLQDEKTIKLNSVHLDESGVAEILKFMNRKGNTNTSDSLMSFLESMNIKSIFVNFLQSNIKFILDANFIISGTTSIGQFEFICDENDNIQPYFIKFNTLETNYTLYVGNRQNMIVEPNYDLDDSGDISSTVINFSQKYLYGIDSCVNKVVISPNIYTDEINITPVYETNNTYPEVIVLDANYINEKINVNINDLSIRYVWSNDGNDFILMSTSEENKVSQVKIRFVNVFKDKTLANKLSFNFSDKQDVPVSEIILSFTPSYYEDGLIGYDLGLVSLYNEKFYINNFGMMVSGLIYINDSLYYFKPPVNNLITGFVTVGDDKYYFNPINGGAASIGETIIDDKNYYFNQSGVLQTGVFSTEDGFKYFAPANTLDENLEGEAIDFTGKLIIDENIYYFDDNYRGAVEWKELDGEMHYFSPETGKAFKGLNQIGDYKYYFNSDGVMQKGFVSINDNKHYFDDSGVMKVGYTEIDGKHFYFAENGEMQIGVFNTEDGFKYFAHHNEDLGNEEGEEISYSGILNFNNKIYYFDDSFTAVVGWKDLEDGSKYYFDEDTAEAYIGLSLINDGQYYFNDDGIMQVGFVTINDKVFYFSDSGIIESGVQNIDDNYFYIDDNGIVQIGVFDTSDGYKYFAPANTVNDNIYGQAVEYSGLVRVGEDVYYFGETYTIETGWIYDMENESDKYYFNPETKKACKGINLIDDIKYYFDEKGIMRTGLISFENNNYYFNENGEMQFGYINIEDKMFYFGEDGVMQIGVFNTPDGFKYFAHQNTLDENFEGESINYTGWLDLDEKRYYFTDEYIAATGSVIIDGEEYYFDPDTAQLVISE

Row | Compound | inhibition
1 | COCC(=O)N1CC[C@@H]2[C@@H](CO)Nc3ccc(-c4ccc(C(=O)N(C)C)cc4)cc3[C@@H]21 | -1.67% (inactive)
2 | CCC(=O)N(C)C[C@H]1Oc2cc(/C=C/c3ccccc3)ccc2S(=O)(=O)N([C@H](C)CO)C[C@H]1C | 0.008% (inactive)
3 | C[C@H](CO)N1C[C@H](C)[C@@H](CN(C)Cc2ccc(C(F)(F)F)cc2)Oc2ccc(NC(=O)CCC(F)(F)F)cc2C1=O | 0.866% (inactive)
4 | COC(=O)C[C@H]1CC[C@H]2[C@@H](COc3ccc(NC(=O)C4CC4)cc3C(=O)N2C)O1 | 0.647% (inactive)
5 | COc1ccc(C#Cc2ccc([C@H]3[C@H]4CN(C(=O)c5ccncc5)CC(=O)N4[C@H]3CO)cc2)cc1 | -0.009% (inactive)
6 | O=Cc1cn(Cc2ccc(F)cc2Cl)c2ccccc12 | -0.141% (inactive)
7 | Cc1noc(C)c1S(=O)(=O)N(C)C[C@@H]1Oc2c(NS(=O)(=O)c3cn(C)cn3)cccc2C(=O)N([C@H](C)CO)C[C@@H]1C | -0.292% (inactive)
8 | N#C[C@H]1[C@@H](c2ccccc2C2=CCCCC2)[C@H](CO)N1C(=O)c1ccccn1 | -7.67% (inactive)
9 | CCCC(=O)N1CC2(CCN(C(=O)C3CC3)CC2)c2c(n(C)c3cc(OC)ccc23)[C@H]1CO | -0.231% (inactive)
10 | COc1cccc2cc(C(N)=O)/c(=N\NC(=O)c3ccccc3)oc12 | -0.164% (inactive)
11 | O=C(Cc1ccccc1)N1C[C@@H]2[C@H](c3ccccc31)[C@@H](CO)N2C(=O)Nc1ccc(F)cc1 | 1.65% (inactive)
12 | CC(C)NC(=O)Nc1ccc2c(c1)C(=O)N([C@H](C)CO)C[C@H](C)[C@@H](CN(C)C)OCCCC[C@H](C)O2 | 0.315% (inactive)
13 | COc1ccc(NC(=O)N(C)C[C@H]2Oc3cc(-c4ccncc4)ccc3S(=O)(=O)N([C@@H](C)CO)C[C@H]2C)cc1 | 0.138% (inactive)
14 | O=C(Nc1ccc(F)cc1)N[C@H]1CC[C@H](CCn2cc(-c3ccc(F)cc3)nn2)O[C@@H]1CO | -2.54% (inactive)
15 | Cn1c(=O)[nH]c(=O)c2c1[nH]c(=S)n2Cc1ccccc1 | 20.2% (active)
16 | CC(C)CC#Cc1cnc2c(c1)C(=O)N([C@@H](C)CO)C[C@@H](C)[C@@H](CN(C)C(=O)c1cccnc1)O2 | -0.559% (inactive)
17 | O=C(C[C@H]1C[C@H]2c3cc(NC(=O)c4ccc5c(c4)OCO5)ccc3O[C@H]2[C@@H](CO)O1)NCc1cccc(F)c1 | 15.2% (active)
18 | COc1ccc(C(=O)OCC(=O)Nc2ccc3[nH]c(=O)[nH]c3c2)c(OC)c1OC | 11.5% (active)
19 | CN(CCOc1ccccc1)Cc1nc2cc(Cl)ccc2c(=O)[nH]1 | -0.715% (inactive)
20 | Cc1noc(C)c1NC(=O)N(C)C[C@@H]1OCCCC[C@H](C)Oc2ccc(NC(=O)NC3CCCCC3)cc2C(=O)N([C@H](C)CO)C[C@H]1C | 1.84% (inactive)
